The experiment deals with PPARg:RXRa 270nM:90nM, anti-RXR (NR concentration 270 nM, RXRa partner concentration 90 nM). Nature of the experiment: PBM binding z-score (relative to random genomic background probes); higher = stronger binding; sequences stand for … in GC…GCGATTGACAGCGTAGAATGAAGG
A digest of the protocol: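 Binding buffer was PBS pH 7.4 with 2% milk, 0.02% Triton X-100, 1 mM DTT, 0.2 mg/mL BSA and 0.4 mg/ml salmon testes DNA. In it, ligand-free nuclear receptor dimers were incubated 1 h on custom Agilent 4×180K protein-binding microarrays carrying double-stranded probes. Antibodies against each partner (one per run) detected binding, and z-scores were calculated against random background probes after regression normalization of scanned fluorescence.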
On to CCTTGCGGGTCACGAGGTTATAGCACGACGAGCG, for which the PBM binding z-score turned out to be 6.95.
In the case of TCGAGTAGGTTACCAATGGGGCTTTCAGCTTTCT it was 0.803; in that of CGTCCAAGGACAAGGTCAGTGAAAGAGACTCGAA, 1.23; in that of ATCTCTAGGTAAGACTCAGTTCAGAGAAGAACGC, 0.339.
In the case of TCTTGTAGATCAACAGGAGGTTAAGAAAGATCGA it was 1.2.
In the case of CCAGACAGGTGAGAAGGTAACTCAACCTCGATTA it was 0.515; in that of CTACCAAGGTGAGCAAGGTCGTTGATTACTATTC, 0.556; in that of AGTCAAAGTACACTAGGTAACGTAAGATTCAGCT, 0.666.
In turn, CGAACTAGGTCAGAAAAGGACAGTGAAGGATGAT returned a PBM binding z-score of 4.06.
For TCATATAGGTAAATGCTAGCTGAAAGTCCGATCT, the PBM binding z-score was determined as 1.96.
In the case of TTACTAAGGTGAGCTGAGGTCGTTGATCCAACTC it was 1.26.
For the sequence ACTAGCAGGCCAAGTTTGGGTTACTCAAACAAAG, the PBM binding z-score was -0.325.
In the case of TTACCAAGGTGAGCTGAGGACGTTGATCCAACTC it was -0.267.
ATCTCTAGGTAAAAGTTCAATGAATCCCGAGGAT showed a PBM binding z-score of 8.49.
On to GTACCAAGGTGAATGGGTCGTTGATGAGTAGGCG, for which the PBM binding z-score turned out to be 1.19.
In the case of CAGCCTAGGTCAGGGCCAGTATCGGAGGAACGTT it was 0.759; in that of CAAACTAGGTCAGGAGGTCAAAGTCCGCTTCCCG, 7.3; in that of TAGCCTAGGTCATTCGGGCCAGTATAGTGTCGGC, 2.21.
To ACAGACAGGCGAGTGAAGGTAACTCAGCTGGACG belongs -0.142; to GGAACCAGGGCATTCGAGTTGATAGCATGGCGAT, 0.862.
To ATATGTAGGTTATCGGGTCAGTCAGTTTGCGCAT belongs 5.81; to CCTTACGGGTCACTGACAGGTTATATCATTTGGA, 4.13; to GCTCGGAGGACAAGGTCAAAGCTTTGTCCGTAGA, 3.57.
With GCTAGTTGGTCAGTAAAAGGCCACACACCGGTCG, the PBM binding z-score came to 0.122.
For CCTTACGGGTCACTGACCGGTTATAGCATTTGGA, the PBM binding z-score came to 4.28.
In the case of CCTACTGGGCCACGAAGGGTCATTGATTCAGTGA, the PBM binding z-score is 3.45.
In the case of AGAATGAGGGCACGCTGAGTTGATAGCAGAGTAG it was 2.62; in that of GCTAACAGGCCATTTGGGTCACTCAATGACGGGC, 0.349.
The sequence TCGAGTAGGTTAGCGGCATTCAGAATGGCGTCGA came in with a PBM binding z-score of 0.409.
TATACAGGGTTAAAGGCCAGAGTACGAATGTCGA displayed a PBM binding z-score of 5.44.
To CGAACTAGGTCTTCCAGGACAGTGAATACATTGA belongs 0.622; to TTACCAAGGTGAGCTGAAGTCGTTGATCCAACTC, 0.143; to CGTGCAAGGTCAAGGTCAGTGAAAGAGACTCGAA, 6.55.
Consider CCGAGTAGGTTATGGGGCAATCAGGCAACGGTGA, for which the PBM binding z-score is 4.62.
Take GCAGACGGGTGAAACGCAGGTAACTCAGGGTGGC: the PBM binding z-score is -0.502.
Sequence TATAGAGGGTCAAAGGCCAGAGTACGAATGTCGA came in with a PBM binding z-score of 6.87.
To GATACAGGGTCAGCTATAGGCCAGAGTATGGAAA belongs 3.17; to ATCTCTAGGTAAGACTCAGTTCAGGGAAGAACGC, 0.397.
To AATACAGGGTCATCGTAGGCCTGAGTACGCACAG belongs 5.92; to TCTTGTAGATCACAGGTTAAGAAAGCCGAAGCCT, 4.44.
